# In ChEMBL document CHEMBL3988442, “University of Dundee, Small-Polar-MMV Screening Library” (2021):
# Out of some 48,000 compounds screened, about 13,000 (27%) showed an effect of 50% or more. Some of the results follow.
# System: Wolbachia pipientis
# Assay: Anti-Wolbachia Cell-Based Screen
# Format: functional
# Set-up: scale not given: in the data most compounds retested in dose-response had high values
# Settings: 5 µM
row,SMILES,Percent Effect
1,Cn1ccc(C(=O)N2CCC(Cc3cccc4ncccc34)C2)n1 (stereo unspecified),142.2%
2,O=C(CCc1ccccc1)NCC1CCN(Cc2ccccc2)CC1,111.4%
3,CSCC(CCO)NC(=O)Nc1cc(Br)ccc1C (stereo unspecified),9.066%
4,N#Cc1ccccc1N1CCCN(C(=O)CCn2cccn2)CC1,-8.555%
5,O=C(Cc1ccc2c(c1)OCCO2)NCCc1nnc2n1CCC2,-0.3257%
6,O=C(CN(Cc1cccs1)C1CCS(=O)(=O)C1)NC1CCCCC1 (stereo unspecified),14.98%
7,Fc1ccc(-c2ccc(CNC3CCc4ncnn4C3)o2)cc1 (stereo unspecified),-0.7899%
8,Cn1ccc(C(=O)N2CCN(CCc3ccccc3)CC2)cc1=O,-2.355%
9,CN(CCCc1cnn(C)c1)C(=O)C1COc2ccccc2C1 (stereo unspecified),-12.29%
10,Cc1nn(C)c(N2CCOCC2)c1CNCc1ccc(N(C)C)nc1,80.75%
11,O=C(CCNCc1cc(O)c2cc(F)ccc2n1)N1CCCC1,24.8%
12,O=C(c1ccoc1)N1CCC(O)(C(F)(F)F)CC1,69.76%
13,COc1ccc(Br)cc1CN(C)C(C)c1nc(C)no1 (stereo unspecified),6.293%
14,Cc1cc(CN[C@@H](Cc2ccccc2)C(N)=O)c(C)s1,-7.626%
15,CC(C)N1CCc2ncn(C)c2C1C(=O)N1CCOCC1.O=C(O)C(F)(F)F (stereo unspecified),-11.58%
16,CCn1cc(CN2CCc3nc(-c4ccccn4)nc(O)c3C2)cn1,107.7%
17,CN(C)Cc1ccnc(C2CN(CCc3ccccc3)CCO2)n1 (stereo unspecified),102.6%
18,Cn1nccc1NCc1cc2cc(F)ccc2o1,98.61%
19,N#CCCN(CC1CCCO1)C(=O)c1ccc2nonc2c1 (stereo unspecified),113%
20,c1cnc2c(CN3CCCCC3c3ccncn3)cnn2c1 (stereo unspecified),72.9%
21,Cc1cc(=O)n(CC(=O)NCCC(C)C)c(-c2cccc(Cl)c2)n1,-16.01%
22,CCN1C[C@H]2CCN(C(=O)Nc3ccccc3C)CC[C@H]2S1(=O)=O,5.146%
23,CC(NC(=O)N1CCS(=O)(=O)CC1)c1ccc(F)cc1Cl (stereo unspecified),-12.17%
24,Fc1cccc(-c2nnn3c2COC(CNCc2ccsc2)C3)c1.O=C(O)C(F)(F)F (stereo unspecified),-5.927%

row,SMILES,Percent Effect
1,Cn1cc(S(=O)(=O)NCC2CCN(C(=O)c3ccoc3)CC2)cn1,-16.26%
2,CC(C)N1C[C@@H]2OCC(=O)N(Cc3ccccc3)[C@@H]2C1,4.027%
3,Cn1nnc(NCc2ccc(OCc3ccc(Cl)cc3)cc2)n1,101.9%
4,CCCC(C)(C)NC(=O)c1cnc(CC)s1,-7.388%
5,C=C1c2ccccc2C(=O)N1CCC(=O)N1CCNC(=O)C1,-10.5%
6,N#CCSCCCN1CCN(C(=O)c2ccc(Cl)cc2)CC1,23.02%
7,COc1ccccc1C1Cn2c(C)cnc2CN1Cc1c[nH]nc1C (stereo unspecified),184.6%
8,CS(=O)(=O)CCC(=O)Nc1cc(F)ccc1OCC1CCCO1 (stereo unspecified),92.36%
9,COCc1cc(N(C)Cc2c(C)nn(C)c2C)n2nccc2n1,12.12%
10,CN(CC(=O)Nc1ccncc1)C1CCCN(c2cccnn2)C1 (stereo unspecified),95.39%
11,Cc1ccc(C2CCCN2Cc2nc(-c3ccco3)no2)cc1 (stereo unspecified),6.26%
12,CN(Cc1noc(C2CC2)n1)C1CCN(CCn2cc(C#N)cn2)C1 (stereo unspecified),90.88%
13,Cc1cc(C)cc(C2(C(=O)NCC(C)CN3CCCC3=O)CC2)c1 (stereo unspecified),2.33%
14,COCc1ccccc1CNc1nnc(C)c(C)c1C#N,-9.449%
15,CC(C)c1cc(C(=O)N2CCOC3(CCNCC3)C2)no1.O=C(O)C(F)(F)F,-1.615%
16,CCS(=O)(=O)N1CCOC2(COCCN(c3nccs3)C2)C1 (stereo unspecified),11.05%
17,COC(=O)c1cccc(CNC(=O)NCCC(F)(F)F)c1,-12.97%
18,COc1ccccc1[C@@H]1CN(C(=O)Cc2csc(C)n2)C[C@H]1C(=O)O,12.9%
19,CCCc1c(C(=O)N2CCN(c3nccc(OC)n3)CC2)cnn1C,3.097%
20,Cc1noc(C)c1CN1CC[C@H]2OCC[C@@H](C(=O)NCC3CC3)[C@H]2C1.O=C(O)C(F)(F)F,-0.6103%
21,CCS(=O)(=O)N1Cc2nccn2CC(Cn2cccn2)C1 (stereo unspecified),103.5%
22,CC(=O)N1Cc2nccn2CC(CNC(=O)c2cnccn2)C1 (stereo unspecified),-28.44%
23,Cc1nc(CCNC(=O)C2CCN(C(C)C)CC2)sc1Cl,3.943%
24,CCCc1nn(Cc2csc(CC)n2)c(=O)o1,0.8831%

row,SMILES,Percent Effect
1,COc1cccc(OCC2CCCN(C(=O)c3cnn(C)c3)C2)c1 (stereo unspecified),-49.1%
2,Cc1nc(C(=O)N2CCN(c3ccc(Cl)c(Cl)c3)CC2)cs1,99.9%
3,CCn1cc(N)c(C(=O)NCc2cnn(C)c2)n1,-9.614%
4,CCNc1cc2c(nn1)CCN(C(=O)C(C)c1c(C)noc1C)C2 (stereo unspecified),124.9%
5,CN(C)c1ncccc1CNS(=O)(=O)c1cc(F)cc(F)c1,128.3%
6,CCSCCn1cc(-c2ncc[nH]2)nn1,7.304%
7,Cc1nc(C)c2c(n1)CCN(Cc1ccco1)CC2,-8.406%
8,O=C(O)C(F)(F)F.O=C(O)C(F)(F)F.c1snnc1CN1C[C@H]2CCC[C@@H](CN3CCOCC3)[C@H]2C1,4.838%
9,CCOc1cc(=O)n2c(c1C(=O)OCc1ccc(C)cc1)CCCC2,83.47%
10,CN(C)c1nc2c(c(NCc3cc(O)ncn3)n1)CCCC2,14.14%
11,OC(CNCCn1cccn1)COc1ccc2ccccc2c1 (stereo unspecified),-4.73%
12,CC(C)N1CCC2(CCCN(C(=O)c3cncn3C)C2)CC1.O=C(O)C(F)(F)F,0.429%
13,Cc1cnn(CC2CCCN2C(=O)c2ccc(F)cc2Cl)c1 (stereo unspecified),118%
14,CNC(=O)c1ccc(NC(=O)NC(C)CCc2cccn2C)c(C)c1 (stereo unspecified),7.929%
15,CCN(Cc1ccccc1)C(=O)CN1CCCCC1Cn1cncn1 (stereo unspecified),-8.051%
16,NC(=O)c1cc(C2CCCN(CCCOc3ccccc3)C2)n[nH]1 (stereo unspecified),-3.314%
17,CCOCC1CN(Cc2ccc(OC)cc2)Cc2nn(C)cc21.O=C(O)C(F)(F)F (stereo unspecified),11.5%
18,O=C(c1ccc(C2CCCN2)s1)N1CCC2(CCCO2)CC1 (stereo unspecified),16.77%
19,CNC(=O)C1CCN(C(=O)c2coc(COc3ccc(OC)cc3)n2)C1 (stereo unspecified),-10.95%
20,CC(CNC(=O)c1cnccn1)Oc1cccc(Br)c1 (stereo unspecified),-3.895%
21,COCCN1CCCC2(CCN(c3cccc(C(F)(F)F)n3)C2)C1=O (stereo unspecified),-1.331%
22,Cc1ccccc1CC(=O)N(C)C1CCCC1,-4.156%
23,Cn1ncc2c1C(COCC1CC1)CN(CC1CC1)C2 (stereo unspecified),3.494%
